Laboratory results taken from PubChem BioAssay (Tox21).
Inconclusive results are not listed. Entries that show only a call come without a potency. Values without a mark were called inactive. The source made the active and inactive calls. The call rests on the fitted dose curve.

molecular target: Beta-2 adrenergic receptor (Homo sapiens) (UniProt P07550); experiment: Adrenergic beta2 receptor (ADRB2) small molecule antagonists, cell-based qHTS assay (AID 1963592); settings: CHO-ADRB2 cells, isoproterenol-stimulated cAMP HTRF ratio, 0.5 h; series mostly up to 92.4 µM; activity change, negative = inhibition: at the top concentration; further: nearly all actives have a fitted effect of over 50% in size
Excerpt: U.S. Tox21 Program National Center for Advancing Translational Sciences [NCATS] Division of Preclinical Innovation [DPI] U.S. Environmental Protection Agency [EPA] National Institutes of Environmental Health Sciences [NIEHS] National Toxicology Program [NTP] U.S. Food and Drug Administration [FDA] Tox21 Assay Overview: Beta adrenergic receptors (Beta-ARs) belong to the G-protein coupled receptor (GPCR) superfamily, includes three subtypes - beta1, beta2, and beta3. Beta1-AR is the predominant receptor subtype expressed in the heart, and beta2-AR is expressed in the kidney, lung, blood vessel and in the heart, and beta3 is found in the adipocytes. Beta1 and 2 ARs couple to Gs protein and elevate cyclic adenosine mono phosphate (cAMP), which activates protein kinase A and leads to the downstream signaling responsible for the physiological actions. Beta-AR agonists or antagonists are the most prescribed therapeutic agents for heart failure and asthma, and these were one of the first target receptors for the rational drug design. Tox21 10K compound library was screened using the cAMP-Gs dynamic assay (Cisbio Bioassays, Shelton, CT) to identify agonists/antagonists of the Gs-coupled human adrenergic, beta2 receptor (ADRB2) in the CHO-ADRB2 cell line (Codex BioSolutions, Inc. Gaithersburg, MD), which stably over-expresses ADRB2. The principle of cAMP-Gs dynamic assay is based on HTRF technology, which facilitates the fluorescence resonance energy transfer (FRET) between donor Europium cryptate and acceptor d2-labeled cAMP. The cAMP generated within cells competes with the red acceptor, d2-labled cAMP, for binding to the monoclonal anti-cAMP-cryptate (Europium donor). An increase in intracellular cAMP leads to the disruption of FRET signal, and the signal is inversely proportional to the cAMP concentration. Propranolol HCl (Sigma-Aldrich, St. Louis, MO) was used as a positive control in the screening.
Tox21 Assay Protocol Summary: CHO-ADRB2 cells were dispensed at 1,000/well in 4uL assay medium into white/solid 1536-well plates (Greiner Bio-One North America Inc., Monroe, NC) using a Multidrop Combi dispenser (ThermoFisher Scientific, Waltham, MA). The assay plates were incubated at 37C and 5% CO2 for an overnight (18-20hr). Then positive control and test compounds dissolved in DMSO were transferred to the assay plates at 23nL using a Pintool station (Wako, San Diego, CA). Following the compound and positive control transfer, 1uL agonist-stimulation mix containing 1nM Isoproterenol HCl, 100uM IBMX and 25uM Ro-20-1724 was added to each well of the assay plates using BioRAPTR Flying Reagent Dispenser (FRD, Beckman Coulter, Brea, CA). The assay plates were incubated at room temperature for 0.5hr. Then 2.5ul each d2-labled cAMP and anti-cAMP-cryptate solutions were added separately to each well of the assay plates using an FRD and the assay plates were incubated at room temperature for 1hr. The fluorescence signal was measured at two different wavelengths (665nm and 615nm) using an Envision plate reader (Perkin Elmer, Shelton, CT). Data were expressed as the ratio of 665 nm/615 nm.
Potency means the concentration at half of the fitted maximal effect.

Chain of Beta-2 adrenergic receptor (Homo sapiens) (P07550 whole entry, looked up): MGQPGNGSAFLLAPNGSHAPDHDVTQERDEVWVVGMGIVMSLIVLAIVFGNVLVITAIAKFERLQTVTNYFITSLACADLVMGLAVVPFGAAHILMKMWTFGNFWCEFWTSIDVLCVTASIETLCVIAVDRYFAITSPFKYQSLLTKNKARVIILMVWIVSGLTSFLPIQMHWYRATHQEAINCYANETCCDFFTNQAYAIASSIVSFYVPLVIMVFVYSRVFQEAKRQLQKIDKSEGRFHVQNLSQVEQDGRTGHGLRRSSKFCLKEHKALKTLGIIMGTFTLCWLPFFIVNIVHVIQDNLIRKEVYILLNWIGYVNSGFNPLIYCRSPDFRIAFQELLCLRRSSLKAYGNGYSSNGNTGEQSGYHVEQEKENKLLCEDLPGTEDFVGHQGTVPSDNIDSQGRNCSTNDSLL

Structure (SMILES)	Potency	activity change, negative = inhibition
NC(N)=NC(=O)c1nc(Cl)c(N)nc1N	inactive	–
O=C(O)c1cccnc1	inactive	–
CCCCOCCOC(=O)c1ccccc1C(=O)OCCOCCCC	inactive	–
COC(=O)c1ccccc1	inactive	–
O=C1O[C@H](CO)[C@@H](O)[C@H](O)[C@H]1O	inactive	–
C[C@]12CC[C@@H]3c4ccc(O)cc4CC[C@H]3[C@@H]1CC[C@@H]2O	inactive	–
CCCCOCCOCCSC#N	inactive	–
CC(=O)OC[C@H]1O[C@@](COC(C)=O)(O[C@H]2O[C@H](COC(C)=O)[C@@H](OC(C)=O)[C@H](OC(C)=O)[C@H]2OC(C)=O)[C@@H](OC(C)=O)[C@@H]1OC(C)=O	inactive	–
c1ccc2c(c1)ccc1ccccc12	inactive	–
CCCCCCC(C)O (stereo not given)	inactive	–
CCCCCCCCCCCCO	inactive	–
O=c1c(-c2ccc(O)cc2)coc2cc(O)cc(O)c12	inactive	–
CC(=O)OC(C)(C)C1CC=C(C)CC1 (stereo not given)	inactive	–
CC(O)CO (stereo not given)	inactive	–
Oc1ccc(Cl)cc1Cc1cc(Cl)ccc1O	48.6 µM (active)	–
CC(C)=CCCC(C)CCO (stereo not given)	inactive	–
Cc1ccc(O)cc1	inactive	–
OB(O)O	inactive	–
O=C1NC(=O)c2ccccc21	inactive	–
CCCCCCCCCCO	inactive	–

Structure (SMILES)	Potency	activity change, negative = inhibition
CCO[Si](CCCNC(N)=O)(OCC)OCC	inactive	–
Cc1ccc(S(=O)(=O)O)cc1C	inactive	–
Cc1ncc[nH]1	inactive	–
C[C@]12CCC(=O)C=C1CC[C@@H]1[C@@H]2C(=O)C[C@@]2(C)[C@H]1CC[C@]2(O)C(=O)CO	inactive	–
C[C@]12CC[C@@H]3c4ccc(O)cc4C[C@@H](CCCCCCCCCS(=O)CCCC(F)(F)C(F)(F)F)[C@H]3[C@@H]1CC[C@@H]2O (stereo not given in full)	inactive	–
CC(C)=CCC/C(C)=C/CO	inactive	–
C[N+](C)(C)CCCCCC[N+](C)(C)C	–	0.525% [at 42.5 µM]
O=C(Oc1ccccc1)c1ccccc1O	inactive	–
C=CCCCCCCCCCC	inactive	–
CCCCCCCCCCCCOC(=O)c1cc(O)c(O)c(O)c1	inactive	–
CCN(CCN)c1cccc(C)c1	24.6 µM (active)	–
CC(=O)CC(c1ccccc1)c1c(O)c2ccccc2oc1=O (stereo not given)	inactive	–
C[C@]12C=CC(=O)C=C1CC[C@@H]1[C@@H]2[C@@H](O)C[C@@]2(C)[C@H]1CC[C@]2(O)C(=O)CO	inactive	–
OC[C@@H](O)[C@H](O)[C@H](O)[C@@H](O)CO	inactive	–
CCCCOC(=O)CCCCCCCCC(=O)OCCCC	inactive	–
CC1=CC(C)(C)Nc2ccccc21	inactive	–
COc1ccc(OC)cc1	inactive	–
COC(=O)CC(=O)OC	inactive	–
Cc1cn([C@H]2C=C[C@@H](CO)O2)c(=O)[nH]c1=O	inactive	–
C=C(C#N)C(=O)OCC	–	8.16%
